22 compounds from PubChem BioAssay (EPA / NIEHS) can be followed below.

Read-out in assay [1]: Tissue Factor, F3 (gene 2152)
The assay is described as follows: BSK_CASM3C_TissueFactor: BioMAP Diversity Plus: CASM3C Assay for Tissue Factor Biomarker Activity (AID 2283052).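 Also: cell surface tissue factor protein level read by ELISA.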 The following applies: primary human coronary artery smooth muscle cells; actives raise or lower the signal.

Read-out in assay [2]: Interferon-gamma inducible Protein 10 (IP10), CXCL10 (gene 3627)
The assay is described as follows: BSK_hDFCGF_IP10: BioMAP Diversity Plus: hDFCGF Assay for Interferon-gamma inducible Protein 10 (IP10) Biomarker Activity (AID 2283053). As to conditions: primary human foreskin fibroblasts; actives raise or lower the signal. In outline: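 Cells: human dermal foreskin fibroblasts. Exposure: 24 h post-dosing. Detection: IP-10 ELISA, with values expressed against DMSO controls and fitted in both directions.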

Read-out in assay [3]: Urokinase-type plasminogen activator receptor (uPAR), PLAUR (gene 5329)
The experiment in a line: BSK_CASM3C_uPAR: BioMAP Diversity Plus: CASM3C Assay for Urokinase-type plasminogen activator receptor (uPAR) Biomarker Activity (AID 2283054).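 Also: cell-surface uPAR protein level quantified by ELISA.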 The following applies: primary human coronary artery smooth muscle cells; actives raise or lower the signal.

Read-out in assay [4]: Vascular cell adhesion molecule 1 (VCAM1), VCAM1 (gene 7412)
The assay is described as follows: BSK_CASM3C_VCAM1: BioMAP Diversity Plus: CASM3C Assay for Vascular cell adhesion molecule 1 (VCAM1) Biomarker Activity (AID 2283055).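 Also: VCAM-1 protein level quantified by ELISA on the cells.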 As to conditions: primary human coronary artery smooth muscle cells; actives raise or lower the signal.

Read-out in assay [5]: Epidermal growth factor receptor (EGFR), EGFR (gene 1956)
The experiment in a line: BSK_hDFCGF_EGFR: BioMAP Diversity Plus: hDFCGF Assay for Epidermal growth factor receptor (EGFR) Biomarker Activity (AID 2283057). The following applies: primary human foreskin fibroblasts; actives raise or lower the signal. In outline: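 Dosing human primary skin fibroblasts, then measuring surface EGFR by ELISA at 24 h, gives the endpoint; gains and losses relative to DMSO were fitted in both directions.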

Read-out in assay [6]: Interleukin-8 (IL8), CXCL8 (gene 3576)
The assay is described as follows: BSK_hDFCGF_IL8: BioMAP Diversity Plus: hDFCGF Assay for Interleukin-8 (IL8) Biomarker Activity (AID 2283058). The following applies: primary human foreskin fibroblasts; actives raise or lower the signal. The method in brief: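 hDFCGF human dermal fibroblasts; 24 h chemical exposure; IL-8 by ELISA; bidirectional curve fit vs DMSO baseline; gain or loss of signal scored.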

The nature of assay [7]: BSK_hDFCGF_Proliferation: Cell Proliferation Assessment in the BioMAP Diversity Plus: hDFCGF Assay (AID 2283059).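 Also: curves fitted for both rise and fall of signal versus DMSO baseline.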 As to conditions: primary human foreskin fibroblasts. The method in brief:
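This proliferation readout used SRB total-protein staining of human foreskin fibroblasts […], normalized to DMSO with bidirectional curve fitting.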

Read-out in assay [8]: Macrophage colony-stimulating factor (MCSF), CSF1 (gene 1435)
The assay is described as follows: BSK_hDFCGF_MCSF: BioMAP Diversity Plus: hDFCGF Assay for Macrophage colony-stimulating factor (MCSF) Biomarker Activity (AID 2283060). As to conditions: primary human foreskin fibroblasts; actives raise or lower the signal. The method in brief:
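Human foreskin primary fibroblasts were treated with test chemical for 24 h, and M-CSF was then measured by ELISA. Data were fitted bidirectionally against DMSO as the negative control and activity baseline.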

Assay [9] is described as follows: BSK_hDFCGF_SRB: Viability Assessment in the BioMAP Diversity Plus: hDFCGF Assay (AID 2283061).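 Also: cells exposed to compound for 24 h before the read.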 The following applies: primary human foreskin fibroblasts. In outline:
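Human foreskin primary fibroblasts were treated with compound and assessed 24 h after dosing. Total protein was measured by sulforhodamine B staining (0.1% SRB after 10% TCA fixation, 560 nm read) as a cytotoxicity marker, with bidirectional fitting against DMSO baseline.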

In general, AC50 refers to the concentration giving half of the maximal activity seen.

Active and inactive are the calls of the source. The calls were made as follows: active = hit-call score of the fitted dose curve at least 0.9, where 1 is the maximum; inactive = score below 0.9.

For the compound `Oc1ccccc1Cl`, the result in assay [1], in assay [2], in assay [3], in [4], in [5] and in assay [6] was inactive. The result in assay [7], in assay [8] and in assay [9] was inactive.

Regarding `CCCCCCCCCCCCCN1CC(C)OC(C)C1` (configuration not stated), the outcome in [1], in [2], in assay [3], in assay [4], in [5] and in [6] was inactive. Also, the result in assay [8] and in assay [9] was inactive. Besides, the AC50 in assay [7] was 0.541 µM (active).

On to `[Cl-].[Cl-].[Hg+2]`, for which the concentration at half-maximal activity (AC50) was 32.6 µM (active) in assay [1]; 11.5 µM (active) in assay [2]; 34.4 µM (active) in assay [3]; 26.5 µM (active) in assay [4]; 13.6 µM (active) in [6]; 4.83 µM (active) in assay [7]. Besides, the AC50 in assay [8] was 10.7 µM (active); in assay [9] it was 12.1 µM (active). For the same compound, the result in [5] was inactive.

For `ClC1=C(Cl)C2(Cl)C3C(Cl)C=CC3C1(Cl)C2(Cl)Cl` (configuration not stated), the AC50 in [1] is 29.3 µM (active); in assay [2], 8.86 µM (active); in assay [3], 31.8 µM (active); in assay [4], 30.2 µM (active); in assay [6] it was 11.4 µM (active); in assay [7], 10.3 µM (active). Further, the AC50 in assay [8] is 9.47 µM (active); in assay [9], 11.2 µM (active). Also, the result in [5] was inactive.

Turning to `N#CC(Br)Br`, the result in [1], in [2], in assay [3], in assay [4], in assay [5] and in assay [6] was inactive. For the same compound, the outcome in [7], in [8] and in [9] was inactive.

In the case of `O=[N+]([O-])c1ccc(Oc2ccc(Cl)cc2Cl)cc1`, the result in [1], in [3], in [4], in assay [5], in assay [6] and in assay [9] was inactive. Besides, the AC50 in assay [2] was 20 µM (active); in assay [7] it was 20 µM (active); in [8] it was 13.1 µM (active).

Regarding `Brc1ccc(Oc2ccccc2)cc1`, the result in [1], in [2], in [3], in [4], in [5] and in assay [6] was inactive. Moreover, the outcome in [7], in assay [8] and in assay [9] was inactive.

On to `CS(=O)(=O)NC(=O)c1cc(Oc2ccc(C(F)(F)F)cc2Cl)ccc1[N+](=O)[O-]`, for which the result in assay [2], in assay [3], in assay [4], in [5], in assay [6] and in assay [7] was inactive. Further, the result in [8] and in assay [9] was inactive.

On to `c1ccc(C2CO2)cc1` (configuration not stated), for which the result in assay [1], in assay [2], in assay [3], in assay [4], in assay [5] and in assay [6] was inactive. Moreover, the result in [7], in assay [8] and in assay [9] was inactive.

As to `Cc1ccc([N+](=O)[O-])cc1`, the result in assay [1], in assay [2], in assay [3], in assay [4], in [5] and in [6] was inactive. In addition, the outcome in assay [7], in assay [8] and in assay [9] was inactive.

Regarding `Nc1ccc(Cl)cc1N`, the outcome in [1], in assay [2], in [3], in assay [5], in [6] and in [9] was inactive. Moreover, the figures for the AC50 in assay [4], in assay [7] and in assay [8] were 3.97 µM (active), 11.2 µM (active) and 6.73 µM (active), respectively.

On to `Clc1ccccc1Cl`, for which the result in [1], in [2], in assay [3], in [4], in assay [5] and in [6] was inactive. In addition, the outcome in assay [7], in assay [8] and in [9] was inactive.

On to `CO[C@@H]1[C@H](OC(=O)NC(=O)CCl)CC[C@]2(CO2)[C@H]1[C@@]1(C)O[C@@H]1CC=C(C)C`, for which the outcome in [1] and in assay [3] was inactive. Further, the AC50 is 5.48 µM (active) in [2]; 6.2 µM (active) in assay [4]; 9.51 µM (active) in [5]; 11.5 µM (active) in [6]; 2.28 µM (active) in [7]; 6.58 µM (active) in assay [8]. The AC50 in [9] was 9.25 µM (active).

Consider `Cc1ccc(N)cc1`, for which the result in assay [1], in assay [2], in assay [3], in assay [4], in assay [5] and in [6] was inactive. The outcome in [7], in assay [8] and in assay [9] was inactive.

On to `Clc1ccc(C(c2ccc(Cl)cc2)C(Cl)(Cl)Cl)cc1`, for which the AC50 in [1] is 33.2 µM (active); in assay [2] it was 14.1 µM (active); in assay [3] it was 20 µM (active); in assay [4], 20 µM (active); in assay [6], 27.3 µM (active); in assay [7], 5.38 µM (active). The AC50 was 10.9 µM (active) in [8] and 10.6 µM (active) in assay [9]. In [5], the result was inactive.

For the compound `[As]#[In]`, the outcome in assay [1], in [2], in [3], in [4], in [5] and in [6] was inactive. The result in assay [7], in [8] and in assay [9] was inactive.

For the compound `Nc1ccc(Cc2ccc(N)cc2)cc1`, the result in assay [1], in assay [2], in assay [3], in assay [4], in assay [5] and in [6] was inactive. For the same compound, the outcome in [7], in [8] and in [9] was inactive.

As to `OCCCBr`, the result in assay [1], in assay [2], in assay [3], in assay [4], in assay [5] and in [6] was inactive. For the same compound, the result in assay [7], in [8] and in assay [9] was inactive.

`Clc1ccc(C(c2ccc(Cl)cc2)C(Cl)Cl)cc1`: the AC50 is 26.4 µM (active) in assay [1]; 9.7 µM (active) in [2]; 36.7 µM (active) in [3]; 12.2 µM (active) in [6]; 11.9 µM (active) in assay [7]; 7.94 µM (active) in assay [8]. The half-maximal activity concentration (AC50) in assay [9] is 9.91 µM (active). Further, the outcome in assay [4] and in [5] was inactive.

Regarding `CCCCCOC(=O)c1ccccc1C(=O)OCCCCC`, the result in assay [1], in assay [2], in assay [3], in [4], in [5] and in assay [6] was inactive. Further, the outcome in [7] and in assay [9] was inactive. The AC50 in assay [8] was 9.05 µM (active).

As to `Nc1ccc(N=Nc2ccccc2)cc1`, the result in assay [1], in assay [4], in assay [5], in assay [6], in [8] and in [9] was inactive. Moreover, the AC50 in [2] is 29.3 µM (active); in assay [3], 3.9 µM (active); in [7], 8 µM (active).

For the compound `CC(C)(C)OOC(C)(C)CCC(C)(C)OOC(C)(C)C`, the outcome in assay [1], in assay [2], in assay [3], in assay [4], in assay [5] and in [6] was inactive. Further, the result in assay [8] and in assay [9] was inactive. Further, the AC50 in assay [7] was 31.3 µM (active).
